Rows were chosen to be rich in hits. Some 12% of all compounds tested hit in one or more screens of this group.
RORg inh: blocks mouse ROR gamma transcriptional activity | Drosophila S2 Gal4-RORgamma UAS-luciferase reporter, 20 h | P51450 | 5.4% of 310,000 active | Potency, µM (titrated, usually from 53.6 µM), inactives show at the highest dose activity change, negative = inhibition, most hits filed as inhibitors; also: nearly all actives have a fitted effect of over 60% in size
Target sequence (P51450 whole entry, looked up, the tested form may be a part): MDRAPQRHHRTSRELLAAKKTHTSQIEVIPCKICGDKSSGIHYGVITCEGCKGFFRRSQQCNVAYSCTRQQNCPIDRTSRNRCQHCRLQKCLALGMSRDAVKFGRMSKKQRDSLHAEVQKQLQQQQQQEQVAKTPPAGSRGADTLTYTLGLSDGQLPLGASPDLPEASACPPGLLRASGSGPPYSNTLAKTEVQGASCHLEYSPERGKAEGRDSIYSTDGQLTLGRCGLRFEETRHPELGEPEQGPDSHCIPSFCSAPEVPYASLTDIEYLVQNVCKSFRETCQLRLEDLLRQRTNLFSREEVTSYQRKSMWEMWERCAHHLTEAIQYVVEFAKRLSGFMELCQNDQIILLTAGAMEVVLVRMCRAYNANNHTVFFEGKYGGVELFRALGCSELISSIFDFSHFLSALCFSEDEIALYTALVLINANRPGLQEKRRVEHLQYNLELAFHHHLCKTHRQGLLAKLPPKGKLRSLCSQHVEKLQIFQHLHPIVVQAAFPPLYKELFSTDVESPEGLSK
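Using a luciferase readout, inhibitors were identified by reduced reporter activity in Drosophila cells coexpressing a copper-inducible Gal4–ROR gamma fusion and UAS-driven Photinus luciferase, incubated 20 hr after 700 uM copper sulfate.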
Gal4-VP16 FLuc: Gal4-VP16 reporter inhibition counter-screen; Drosophila S2 Gal4-VP16 UAS-luciferase, luminescence, 20 h; 3.5% of 310,000 active; AID 2546; Potency, µM (doses to about 53.6 µM), for inactives: at the top dose activity, negative = inhibition, actives largely listed as inhibitors;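 also: Gal4-VP16 expression switched on by copper sulfate through the metallothionein promoter; nearly all actives have a fitted effect of over 50% in size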
ALDH1A1 block: blocks purified human ALDH1A1 activity; 7.3% of 220,000 active; Purified ALDH1A1, NADH fluorescence, propionaldehyde substrate; P00352; Potency, µM (titrated, usually from 75.3 µM), for the others: top-dose activity, negative = inhibition, usual class: inhibitors; active = well fitted inhibition curve with a large enough effect, not every such curve was filed as active; inconclusive = small, poorly fitted or top-dose-only effect, or another doubt; inactive = no such curve, though single readings can be large or run the other way;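 also: plate controls were no enzyme wells and a reference inhibitor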
Sfp PPTase inh: Sfp phosphopantetheinyl transferase inhibition. Biochemical Sfp PPTase activity, qHTS. Q9F4F7. AID 1490. 3.5% of 310,000 active. Potency, µM, inactives show largest response in the series, negative = inhibition, usual class: inhibitors;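 also: the enzyme is Sfp with the accession as filed and its product quenches rhodamine fluorescence; 0% = enzyme reaction without inhibitor and -100% = no enzyme wells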
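Reaction rates are the 30-min fluorescence difference (ex 525, em 598 nm) in wells containing 15 nM Sfp, 5 uM rhodamine-CoA and 12.5 uM BHQ-2-YbbR at pH 7.6 with 10 mM MgCl2.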
PLK1 PBD inh: inhibitors of human PLK1 polo-box domain binding. AID 720504. Plk1 PBD binding of FITC phosphopeptide, fluorescence polarization. Potency, µM, inactives show max response, negative = inhibition, most hits filed as inhibitors. 2.8% of 360,000 active. P53350; also: series mostly up to about 57 µM; nearly all actives have a fitted effect of over 65% in size
* = called active by the depositor; ? = inconclusive; · = no result given; [ ] = another dose, or the depositor's remark. Unless noted, calls follow the shape of the dose curve; as a rule, active = well fitted curve in the direction sought with a large enough effect; inconclusive = small, poorly fitted or top-dose-only effect, or another doubt; inactive = no such curve, though single readings can be large; an effect the other way counts as inactive or inconclusive. Unless noted, % is scaled to controls: 0 for no effect and ±100 for the full control effect; potency is read from the fitted curve at half-maximal effect.

SMILES	RORg inh	Gal4-VP16 FLuc	ALDH1A1 block	Sfp PPTase inh	PLK1 PBD inh
Cc1nc2ccccn2c1-c1ccnc(=S)[nH]1	?	-9%	?	10µM*	27µM*
COc1ccc(Cl)cc1-c1cc(C(=O)NCc2cccs2)[nH]n1	·	·	·	·	-6%
CCCCN=Cc1c(C)[nH]n(-c2ccccc2)c1=S	0.63µM*	2.5µM*	28µM*	10µM*	-4%
Cc1ccc(/C=N/n2c(C3CCCCC3)n[nH]c2=S)cc1	2.5µM*	7.1µM*	·	50µM*	?
COc1ccc(NC(=O)CSc2nnc(Cc3cccn3C)n2-c2ccc(OC)cc2)cc1	?	-2%	14µM*	4%	-4%
Fc1ccc(-c2csc(NC(=S)Nc3ccccc3)n2)cc1	0.89µM*	3.2µM*	·	-11%	?
CC(C)NC(=O)C1(C)CCCN1C(=O)c1ccc2c(c1)C(C)(C)CCC2(C)C (stereo not drawn)	·	·	·	·	-2%
Cc1cc(C)c2nc(SCC(=O)NCCC3=CCCCC3)cc(C)c2c1	-24%	-3%	0%	3%	?
CC1=NN(c2ccccc2)C(=O)/C1=C\c1ccc(Br)s1	?	?	7.9µM*	-5%	4.7µM*
O=C(Nc1ccc(S(=O)(=O)N2CCCC2)cc1)C1CC(=O)N(CCc2ccccc2)C1 (stereo not drawn)	·	·	·	·	-6%
O=C(Cn1c(=O)oc2ccccc21)Nc1n[nH]c(=S)s1	6%	4%	·	32µM*	?
CC(C)[C@@H](CC(=O)N[C@@H]1CCNC[C@H]1C(=O)N[C@H](CC(=O)N[C@@H](CCC(=O)O)CC(=O)O)Cc1ccccc1)NC(=O)C[C@H](Cc1c[nH]c2ccccc12)NC(=O)[C@@H]1CCCC[C@H]1N	10%	-7%	-2%	-16%	·
O=C1NC(=Nc2ccccc2)S/C1=C\C=C\c1ccco1	19%	-21%	14%	14%	?
c1ccc(Oc2nc(-c3ccccn3)nc3ccccc23)cc1	0.63µM*	3.2µM*	?	?	-4%
Cc1cccc(C)c1OCCCCCNCCO	0%	1%	20µM*	1%	-10%
Cc1cc(Nc2ccc(N=Nc3ccc(O)c4ncccc34)cc2)nc(C)n1	·	·	-9%[13.5 µM]	·	·
Cc1ccc2[nH]c3c(N4CCN(Cc5ccc6c(c5)OCO6)CC4)ncnc3c2c1	?	10µM*	-9%	-8%	·
Cc1[nH]n(-c2ccccc2)c(=O)c1N=Nc1c(Cl)cccc1Cl	13µM*	?	·	24%	3%
CC(=O)Nc1ccccc1NC(=O)C/C(C)=N/NC(=O)C1CCCCC1	-16%	4%	·	9%	-9%
Cc1ccc(C(O)(COC(=O)C(C)C)COC(=O)C(C)C)c(O)c1	-106%	32µM*	7.9µM*	79µM*	-10%
CCc1ccc(C(O)c2ncc(-c3cccc(C(F)(F)F)c3)[nH]2)cc1 (stereo not drawn)	·	·	·	·	0%
CN(c1ccccc1)c1ccc(/C=C(\CCC(=O)O)c2nc3ccccc3s2)cc1[N+](=O)[O-]	12%	-18%	13µM*	7%	24µM*
COC(=O)[C@@H]1CC[C@H](C)[C@@H](c2ccc(C)cc2)N1C(=O)c1ccc(/C=N\OCC[C@@H]2C=C[C@H](OC(C)=O)[C@H](COC(C)=O)O2)cc1	17%[10 µM]	4%[10 µM]	-5%[13.5 µM]	-8%	·
COc1ccccc1-c1noc(CCC(=O)Nc2cccnc2)n1	·	·	·	·	-9%
COc1ccc(NC(=O)c2cc3c(-c4ccc(OC)c(OC)c4)nn(C)c3s2)cc1OC	-26%	-3%	10%	14%	1%
SMILES	RORg inh	Gal4-VP16 FLuc	ALDH1A1 block	Sfp PPTase inh	PLK1 PBD inh
Cc1cccc(S(=O)(=O)c2c(N)n(Cc3ccco3)c3nc4ccccc4nc23)c1	-16%	-7%	?	?	-6%
Cc1ccc(C(=O)NC(=S)Nc2cccc3nsnc23)cc1	-18%	26%	8%	14µM*	-29%
COCCn1c(C)cc(C(=O)COC(=O)c2ccc[nH]c2=O)c1C	4.5µM*	3.5µM*	13%	17%	-5%
Cc1ccc(F)c(NC(=O)/C(C#N)=C(\O)c2ccc(C(C)(C)C)cc2)c1	?	-4%	?	-46%	30µM*
Cc1ccc(C(=O)NC(=S)/C=C2\N(C)c3ccccc3C2(C)C)cc1	7.1µM*	5.6µM*	?	?	?
Cc1ccc(-n2cc(CN(C)Cc3nccn3C)c(-c3ccc(F)cc3)n2)cc1	7.9µM*	?	-4%	-10%	?
COc1ccc(NC(=O)CN(C)C(=O)CCCc2nc3ccccc3c(=O)[nH]2)cc1	·	·	·	·	-2%
O=C(c1cc2n(n1)C(C(F)(F)F)CC(c1ccco1)N2)N1CCc2ccccc2C1 (stereo not drawn)	?	-2%	?	13%	-2%
O=C(/C=C/c1ccccc1Br)c1ccc2c(c1)OCO2	-80%	?	·	-21%	-13%
Cc1ccc(C(=O)Nc2nc(C)c(C(=O)N(C)C)s2)o1	0%	0%	·	2%	-16%
O=c1oc2ccccc2c(NC(c2ccccc2)c2ccccc2)c1[N+](=O)[O-]	?	-5%	22µM*	3%	4%
O=C(N/C=C/c1ccco1)Nc1cccc(Cl)c1	26%	9%	-6%	4%	-5%
CCOC(=O)c1nc(NNC(=O)c2ccc([N+](=O)[O-])cc2)sc1C	?	6.3µM*	·	8%	-15%
O=C(CCN1C(=O)c2ccccc2C1=O)NC(=S)Nc1ccccc1Cl	?	?	22µM*	0%	-17%
COc1ccccc1C(=O)Nc1ccc2c(c1)nc(CCNC(=O)c1ccco1)n2C	13%	-11%	·	9%	-11%
CCn1c(C)c(C(C)=O)c(N2CCN(c3ccc(OC)cc3)CC2)nc1=S	-27%	1%	25µM*	22µM*	?
COc1ccccc1C(=O)Nc1nnn(C)n1	1%	2%	11%	24%	-9%
O=C(Nc1nnc(-c2ccccc2)o1)c1ccc(Cl)cc1	0.71µM*	1.4µM*	9%	16%	-7%
O=C(C1=C[C@H](C2CCCCC2)C[C@H](OCc2ccc(CO)cc2)O1)N1CCOCC1	34%	19%	3%	4%	-6%
Nc1cc(Cl)ccc1Oc1ccc(Cl)cc1	32%	-7%	1.6µM*	-10%	-9%
Nc1nc2cc3c(cc2cc1C(=O)NCc1ccc(F)cc1)OCO3	·	·	·	·	-11%
CCCCCC(=O)Nc1nnc(CCc2ccccc2)s1	13µM*	?	·	22%	-6%
Cc1nn(-c2cccc(Cl)c2)c2nc(-c3ccco3)cc(C(=O)O)c12	13%	7%	?	28µM*	6%
Cc1cccc(-n2c(C)nc3c(cnn3-c3ccc(F)cc3)c2=O)c1	-39%	7.1µM*	?	-10%	-6%
Cc1csc(-c2ccc3cc(Cl)cc(Cl)c3n2)n1	·	·	·	·	2%
